The list is not random: actives were taken first. Their share in the collection is about 9%.
Lamin A splicing = LMNA splicing modulation. HeLa LMNA splicing GFP/RFP minigene ratio, 48 h. Potency, µM (titrated, usually from 46.1 µM), for inactives: at the top dose ratio change, negative = inhibition, usual class: inhibitors. 0.01% of 200,000 active; active = well fitted inhibition curve with a large enough effect in the signal ratio, with a control signal flat, not every such curve was filed as active; inconclusive = small, poorly fitted or top-dose-only effect, or effect the other way, or a change in a side signal; the % refers to the signal ratio; note: % is set by controls: 0 for no effect and ±100 for the full control effect
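S3 HeLa cells stably expressing lamin A-EGFP splicing minigene plus DsRed2, 600 cells/well, 48 h compound exposure at 37C. Laser-scanning cytometry; analysed as GFP (500-530 nm)/RFP (575-640 nm) total intensity ratio; 0.5% DMSO vehicle.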
HttQ103 aggreg = mutant huntingtin aggregation inhibition; AID 1688; 1.1% of 220,000 active; PC12 HttQ103-GFP aggregates, Acumen cytometry, 40 h; Potency, µM (doses to about 46.1 µM), inactives show top-dose activity change, negative = inhibition, usual class: inhibitors; note: % is set by controls: 0 for no effect and ±100 for the full control effect; nearly all actives have a fitted effect of over 60% in size
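PC12/HTTQ103-GFP, ecdysone-inducible; teb 100 nM; cpd qHTS titration; GFP aggregates read on laser cytometer, Ex 488/Em 500-530 nm.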
KinaseGlo FLuc = blocks Kinase-Glo luciferase, a counter-screen artifact; 0.28% of 200,000 active; AID 1379; Potency, µM (series often up to 38.3 µM), for the others: at the highest dose activity change, negative = inhibition, most hits filed as inhibitors; Kinase-Glo luciferase, ATP luminescence, 8 min; Q27757; note: % is set by controls: 0 for no effect and ±100 for the full control effect; nearly all actives have a fitted effect of over 60% in size
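Kinase-Glo luciferase light output from ATP and luciferin was measured with 10 uM ATP, within the enzyme's linear range. Buffer: 50 mM imidazole pH 7.2, 50 mM KCl, 7 mM MgCl2, 0.01% Tween 20, 0.05% BSA; luminescence read after 8 min at ambient temperature.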
HTT ATP protect = cytoprotection in Huntington HTT-Q103 PC12 cell model; PC12 HTT-Q103 induced, cytoprotection, ATP luminescence, 40 h; Potency, µM (top dose mostly 56.4 µM), for the others: cytoprotection (ATP increase), actives largely listed as activators; 0.14% of 230,000 active; note: % of control where 0% means no effect; nearly all actives have a fitted effect of over 45% in size
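Stable PC12 Q103-GFP cells in serum-supplemented, phenol red-free DMEM; induction by tebufenozide at 100 nM final; compound dose series; cell viability quantified luminescently from ATP.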
ALDH1A1 block = ALDH1A1 (human) enzyme inhibition; P00352; Purified ALDH1A1, NADH fluorescence, propionaldehyde substrate; Potency, µM (titrated, usually from 75.3 µM), for the others: top-dose activity, negative = inhibition, most hits filed as inhibitors; 7.3% of 220,000 active; AID 1030; active = well fitted inhibition curve with a large enough effect, not every such curve was filed as active; inconclusive = small, poorly fitted or top-dose-only effect, or another doubt; inactive = no such curve, though single readings can be large or run the other way;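 note: plate controls were no enzyme wells and a reference inhibitor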
Target sequence (P00352 whole entry, looked up): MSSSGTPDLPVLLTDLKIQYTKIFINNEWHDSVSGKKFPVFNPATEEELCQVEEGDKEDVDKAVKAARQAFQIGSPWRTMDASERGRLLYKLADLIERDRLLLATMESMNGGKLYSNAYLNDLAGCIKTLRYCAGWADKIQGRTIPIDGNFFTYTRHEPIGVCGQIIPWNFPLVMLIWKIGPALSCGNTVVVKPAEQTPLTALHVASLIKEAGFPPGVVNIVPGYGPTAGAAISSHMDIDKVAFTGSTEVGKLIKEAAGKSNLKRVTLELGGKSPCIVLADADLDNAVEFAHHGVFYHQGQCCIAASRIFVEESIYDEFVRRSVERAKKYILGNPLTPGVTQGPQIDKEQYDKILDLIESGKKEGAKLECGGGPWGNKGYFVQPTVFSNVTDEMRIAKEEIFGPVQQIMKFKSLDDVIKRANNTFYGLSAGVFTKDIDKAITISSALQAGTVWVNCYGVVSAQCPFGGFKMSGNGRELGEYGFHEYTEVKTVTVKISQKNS
HPGD block = blocks human HPGD enzyme activity; Potency, µM, for the others: at the top dose activity change, negative = inhibition, most hits filed as inhibitors; P15428; AID 894; purified HPGD, NADH fluorescence kinetic, PGE2 substrate; 4.3% of 150,000 active; active = well fitted inhibition curve with a large enough effect, not every such curve was filed as active; inconclusive = small, poorly fitted or top-dose-only effect, or another doubt; inactive = no such curve, though single readings can be large or run the other way; note: % is set by controls: 0 for no effect and ±100 for the full control effect
Target sequence (P15428 whole entry, looked up): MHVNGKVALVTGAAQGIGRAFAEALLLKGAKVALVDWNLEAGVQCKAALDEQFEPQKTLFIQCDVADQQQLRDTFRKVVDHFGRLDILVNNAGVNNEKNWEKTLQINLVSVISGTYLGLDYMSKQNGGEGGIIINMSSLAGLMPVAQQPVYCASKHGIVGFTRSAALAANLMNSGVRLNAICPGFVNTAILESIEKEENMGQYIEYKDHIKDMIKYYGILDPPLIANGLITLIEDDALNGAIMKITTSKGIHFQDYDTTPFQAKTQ
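NADH formation kinetics: reaction with 30 uM PGE2 and 1 mM NAD+ (final), 20 nM enzyme, Tris-HCl pH 8 with Tween 20, after 15 min compound preincubation at room temperature. Fluorescence change, last versus first of five reads.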
Numbers without * were called inactive; ? = inconclusive; / = no result given; [ ] = another dose, or the depositor's remark. Unless noted, calls come from the whole dose curve; as a rule, active = well fitted curve in the direction sought with a large enough effect; inconclusive = small, poorly fitted or top-dose-only effect, or another doubt; inactive = no such curve, though single readings can be large; an effect the other way counts as inactive or inconclusive. Potency is the fitted concentration of half-maximal effect.

SMILES | Lamin A splicing | HttQ103 aggreg | KinaseGlo FLuc | HTT ATP protect | ALDH1A1 block | HPGD block
O=C(COc1cccc(NC(=O)c2ccccc2)c1)c1ccccc1 | 10.9%[46 µM] | -11.7%[9.22 µM] | 1.1% | 4.4%[10 µM] | 8.0% | /
Cc1ccnc(NC(=O)c2ccc3c(c2)C(=O)N(CC2CCCO2)C3=O)c1 (configuration not stated) | 2.5%[46 µM] | 24.7% | -13.7% | 4.6% | ? | /
O=C(O)CSc1ncccn1 | 1.5%[46 µM] | -5.6% | 0.8% | -7.3% | 5.3% | /
Cc1ccc2[nH]c(=O)c(CN(CCc3ccccc3)Cc3nnnn3CC3CCCO3)cc2c1 (configuration not stated) | -1.9% | -7.2% | 1.4% | 5.0%[10 µM] | 22.4µM* | -17.6%
CSc1cccc(NCc2ccc([N+](=O)[O-])cc2)c1 | 4.3%[46 µM] | / | -6.1% | / | 35.5µM* | /
CCOC(=O)c1c(C)[nH]c(-c2csc(C)n2)c1C | / | 6.7% | 1.3% | -31.7% | 1.7% | /
CN=c1scc(-c2ccccc2F)n1/N=C/c1ccc[nH]1 | 10.2%[46 µM] | -11.3% | 11.2µM* | -177.5% | -1.3% | /
Cc1ccc(CNC(=O)CCS(=O)(=O)c2ccc(Br)s2)o1 | 6.9% | 14.2% | -0.7% | -0.6% | 22.4µM* | -16.2%
COc1cc(OC)cc(C(=O)N[C@H](C(=O)Nc2ccc(S(=O)(=O)N(C)C)cc2)C(C)C)c1 | / | -8.2% | / | -22.1% | ? | /
CN(C)CCCN=C(N)N | / | / | -0.5%[7.66 µM] | -4.4%[10 µM] | 4.8%[13.5 µM] | -4.7%
CN1CCN(c2nc(-c3ccc(Br)cc3)nnc2-c2ccccc2)CC1 | ? | 7.4% | -1.8% | -43.1% | 22.4µM* | -11.8%
CCc1nc(NCc2ccccn2)c2oc3ccccc3c2n1 | ? | 12.6µM* | 0.7% | -40.3%[0.074 µM] | 5.9% | -7.7%
CCS(=O)(=O)c1ccc(OC)c(N=Nc2ccc(O)c3ncccc23)c1 | / | 7.94µM* | -11.1% | -177.4% | -6.9% | /
CCOc1cc(NC(=O)c2cccs2)c(OCC)cc1NC(=O)c1cccnc1 | ? | 11.6%[9.22 µM] | 0.5% | 4.4%[10 µM] | 0.9% | /
CCOC(=O)CSc1nc2ccsc2c(=O)n1C1CCN(C(=O)OCC)CC1 | ? | 8.2% | -1.4% | 4.5%[0.074 µM] | -6.8% | 1.2%
Cc1cccc(N2CCC(N3CCN(C4CCCCC4)C(CCO)C3)CC2)c1C (configuration not stated) | 10.2%[46 µM] | 27.9%[9.22 µM] | -3.2% | ? | 3.55µM* | /
COc1ccc(Cn2nnnc2C(CC(C)C)N2CCN(c3ccccc3)CC2)cc1 (configuration not stated) | ? | ? | -1.4% | 4.1% | -2.4% | -8.8%
CCCSc1ccc2nc(-c3ccccc3)cn2c1 | ? | -1.5% | 10µM* | -69.4%[10 µM] | ? | ?
O=C(c1ccc([N+](=O)[O-])cc1)N1CCSC1c1ccc(Cl)cc1 (configuration not stated) | -16.4% | 15.9% | -0.4% | 11.8%[10 µM] | 12.1% | -6.6%
O=C(CCSCc1ccccc1Cl)NC1CCCC1 | -6.3% | 9.3% | -0.4% | 0.8%[10 µM] | 3.2% | 11.2µM*
N#CC1=C(N)C2=CCCC[C@H]2[C@H](c2ccc(Br)cc2)C1(C#N)C#N | ? | 7.4% | 1.2% | 2.3%[10 µM] | 12.6µM* | -25.3%
Cc1c(Br)cc(C(=O)NCc2ccco2)c(C)c1C | 17.3% | 13.2% | -4.2% | -23.2% | ? | 25.1µM*
Cc1[nH]n(C(N)=S)c(=O)c1N=Nc1ccc2ccccc2c1 | ? | -19.8% | 0.6% | -36.0% | 7.94µM* | /
CN1CCc2nc3sc(C(=O)Nc4ccccc4OC(F)(F)F)c(N)c3cc2C1 | -10.2%[46 µM] | / | / | / | / | /
C=C1c2cccc(O)c2C(O)=C2C(=O)[C@]3(O)C(O)=C(C(N)=O)C(=O)C(N(C)C)C3C(O)C12 (some centres not stated) | / | / | -7.5% | / | 7.4% | 15.8µM*
SMILES | Lamin A splicing | HttQ103 aggreg | KinaseGlo FLuc | HTT ATP protect | ALDH1A1 block | HPGD block
Cc1ccc(S(=O)(=O)N(CC(O)CN2CCOCC2)c2cc(Cl)ccc2Cl)cc1 (configuration not stated) | 15.0% | 9.4% | -1.3% | -5.1% | -5.3% | ?
O=C(/C=C/c1ccc(Cl)cc1)NC(=S)Nc1ccc(N2CCOCC2)c(Cl)c1 | -11.3% | 19.3% | / | -19.1%[10 µM] | 14.1µM* | /
CCOC(=O)c1c(C)[nH]c(-c2csc(N)n2)c1C | / | ? | -8.9% | -77.5% | 11.2µM* | /
CN(c1ccccc1)S(=O)(=O)c1cccc(NC(=O)CSc2n[nH]c(N)n2)c1 | / | -7.8%[9.22 µM] | / | 11.1%[10 µM] | / | /
CCc1ccc(NC(=O)c2cnc(N3CCN(c4ccccn4)CC3)c3ccccc23)cc1 | / | -19.7% | 2.3% | -17.9% | ? | /
COc1ccc(NC(=O)COC(=O)Cc2ccccc2[N+](=O)[O-])cc1OC | / | -2.9% | 3.1% | 1.1% | 14.1µM* | /
CCC1(c2ccccc2)NC(=O)N(Cc2cccc([N+](=O)[O-])c2)C1=O (configuration not stated) | ? | 15.6% | 3.3% | -18.4% | 6.4% | /
O=C(C1=C[C@@H]2[C@H]3C(=O)N(c4ccccc4)C(=O)[C@H]3[C@@H](C(=O)c3ccc(Cl)cc3)N2C=C1)c1ccccc1 | -1.3% | -5.6% | -3.7% | -9.3%[10 µM] | 20µM* | -15.9%
CC(C)(C)c1ccc(C(=O)NC(=S)Nc2ccc(N3CCOCC3)cc2)cc1 | ? | 2.1% | -2.5% | 2.2%[10 µM] | 10µM* | -5.3%
Cc1ccccc1C(=O)N1CCN(c2ncnc3c2cnn3-c2ccccc2)CC1 | ? | ? | -3.6% | -7.7% | 7.94µM* | -3.6%
COc1cc(C(CC(=O)O)n2cnnn2)ccc1OC(C)C (configuration not stated) | -5.2%[9.22 µM] | -8.6% | 8.8% | 3.0% | 4.1% | /
O=C(O)c1ccc(NC(CSCc2ccc(F)cc2)C(=O)O)c([N+](=O)[O-])c1 (configuration not stated) | 7.2% | 2.1% | -1.5% | 9.4% | 22.4µM* | -3.3%
Cn1c(-c2ccc(C(C)(C)C)cc2)n[nH]c1=S | 1.8% | -16.6% | -7.9% | -0.5%[10 µM] | 31.6µM* | ?
Cc1cccn2c(/C=N/OCc3ccc(F)cc3)c(-c3ccc(Cl)cc3)nc12 | 16.2%[0.0737 µM] | -2.2% | -0.3% | 1.0% | -6.0% | ?
CCc1ccc2c(c1)c1nnc(NN)nc1n2C | / | -8.5%[9.22 µM] | / | 7.9%[10 µM] | / | /
N#Cc1ccccc1CN1C(=O)S/C(=C/c2cccn2-c2ccc(C(=O)O)cc2)C1=O | 10.7% | -24.7% | -3.1% | -1.8% | 0.501µM* | 28.2µM*
Cc1ccc(S(=O)(=O)N2CCN(S(=O)(=O)N3CCCCC3)CC2)cc1 | -4.3% | -19.7% | 2.7% | -7.1% | 6.8% | -6.9%
CCOc1ccc(N(CC(=O)O)S(=O)(=O)c2ccc(F)cc2)cc1 | 5.0% | 14.0% | 2.0% | -10.0% | ? | -14.2%
CC1(c2ccccc2)CC(c2ccccc2)=Nc2nonc2N1 (configuration not stated) | 12.6% | 9.4% | -4.9% | 11.5% | -2.8% | -11.1%

Screening results (PubChem BioAssay)
